For this assay, the target named is Tyrosyl-DNA phosphodiesterase 1 (Homo sapiens) (UniProt Q9NUW8). Put plainly: Confirmation Assay for Inhibitors of Tyrosyl-DNA Phosphodiesterase (TDP1) (AID 489007). Further: nearly all actives have a fitted effect of over 40% in size. Particulars: recombinant human TDP1 enzymatic activity, dose-response. In outline: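 Compounds are preincubated 15 min at room temperature with 1 nM recombinant human Tdp1. The reaction starts on adding 15 nM FITC-phosphotyrosine DNA substrate, runs 5 min, and is detected by AlphaScreen beads after 10 min.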

Molecules are shown by their SMILES. Records with an inconclusive call do not appear. Activity calls are given as the source filed them. The call rests on the fitted dose curve; in most records, active means well fitted inhibition curve with a large enough effect; inconclusive means small, poorly fitted or top-dose-only effect; inactive means flat fitted curve, though single readings scatter.
Potency means the concentration at half of the fitted maximal effect.

Tyrosyl-DNA phosphodiesterase 1 (Homo sapiens), sequence (Q9NUW8 whole entry, looked up): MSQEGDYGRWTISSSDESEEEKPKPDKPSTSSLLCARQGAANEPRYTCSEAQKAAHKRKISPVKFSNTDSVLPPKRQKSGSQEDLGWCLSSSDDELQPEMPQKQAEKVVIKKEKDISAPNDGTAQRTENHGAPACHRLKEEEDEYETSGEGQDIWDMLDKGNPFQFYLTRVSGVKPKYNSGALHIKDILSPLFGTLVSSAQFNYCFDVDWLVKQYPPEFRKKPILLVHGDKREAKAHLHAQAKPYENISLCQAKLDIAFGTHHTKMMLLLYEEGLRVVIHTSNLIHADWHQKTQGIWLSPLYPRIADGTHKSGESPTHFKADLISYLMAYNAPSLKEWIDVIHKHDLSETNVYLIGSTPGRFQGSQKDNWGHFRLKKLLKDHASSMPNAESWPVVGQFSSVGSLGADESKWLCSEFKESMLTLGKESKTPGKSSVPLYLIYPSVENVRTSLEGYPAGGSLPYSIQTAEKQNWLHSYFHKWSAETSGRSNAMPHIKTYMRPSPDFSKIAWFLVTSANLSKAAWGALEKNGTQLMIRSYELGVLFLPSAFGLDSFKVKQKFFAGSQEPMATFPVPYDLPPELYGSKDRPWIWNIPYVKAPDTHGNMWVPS

For `CN(C)C(=O)c1ccc(-c2cncnc2NCc2cccs2)cc1`, the Potency is 1.78 µM (active).

For the origin of these results see PubChem BioAssay (NCATS).
